Measured values from PubChem BioAssay AID504910 (Southern Research Specialized Biocontainment Screening …, 2011).
Entries with a potency or affinity are not part of this list. Unmarked numbers belong to inactive results. How the calls were made is not given here.

assay: HepG2 cell cytotoxicity, cytotoxicity control, set 4 (AID 504910); settings: series mostly up to 50 µM; viability: at the top concentration

Compound | viability [%]
CCC(Sc1nc2ccccc2c(=O)[nH]1)C(=O)Nc1cccc(OC)c1 (stereo unspecified) | 98.7
O=C(CSc1nccc(=O)[nH]1)NC1CCCCC1 | 102
CC[N+](C)(CC)CCCCOc1ccc2c(c1)C(=O)c1cc(OCCCC[N+](C)(CC)CC)ccc1-2 | 81.9
CCC(Sc1nc2ccccc2c(=O)[nH]1)C(=O)NC1CCCCC1 (stereo unspecified) | 100
Cc1cc(=O)[nH]c(SCC(=O)NC2CCCCC2)n1 | 96.6
CCSc1nc2ccccc2c(=O)[nH]1 | 96.7
CN(C)C(=O)CSc1nc2ccccc2c(=O)[nH]1 | 95.8
CO[C@H]1/C=C/O[C@@]2(C)Oc3c(C)c(O)c4c(O)c(c(C=NN5CCN(C)CC5)c(O)c4c3C2=O)NC(=O)/C(C)=C\C=C\[C@H](C)[C@H](O)[C@@H](C)[C@@H](O)[C@@H](C)[C@H](OC(C)=O)[C@@H]1C | 87
Cc1cnc(SCC(=O)NC2CCCCC2)[nH]c1=O | 97.8
Cc1cc(=O)[nH]c(=S)[nH]1 | 99.8
Cc1[nH]c(=S)[nH]c(=O)c1C | 92.7
NC(=O)c1cnccn1 | 97.8
COC(=O)C(Nc1nc(SCC(=O)NC2CCCCC2)nc2ccccc12)c1ccccc1 (stereo unspecified) | 86.1
CCCc1cc(C(N)=S)ccn1 | 88.6
CN1CCC(NC(=O)CSc2nc3ccccc3c(=O)[nH]2)CC1 | 86.5
COc1ccc(NC(=O)CSc2nc3ccccc3c(=O)[nH]2)cc1 | 95.1

Compound | viability [%]
O=C(CSc1ncccn1)NC1CCCCC1 | 100
Cc1nc(SCC(=O)NCCC(C)C)[nH]c(=O)c1C | 92
Cc1ccc(NC(=O)CSc2nc3ccccc3c(=O)[nH]2)cc1Cl | 91.9
Nc1cc(=O)[nH]c(SCC(=O)NC2CCCCC2)n1 | 95.5
CC(C)NC(=O)CSc1nc2ccccc2c(=O)[nH]1 | 91
COC(=O)c1ccc(CNc2c(N3CCCC3)c(=O)c2=O)cc1 | 103
O=C(CSc1ccccn1)NC1CCCCC1 | 94.3
COc1cccc(NC(=O)CSc2nc3ccccc3c(=O)[nH]2)c1 | 96.4
O=C(CSc1nc2ccccc2c(=O)[nH]1)NC1CCCCC1 | 95.5
CC[C@@H](CO)NCCN[C@@H](CC)CO | 99
Cc1cc(C)n2nc(N)c(N=Nc3ccccc3)c2n1 | 91.5
CCOC(=O)CSc1nc(C)c(C)c(=O)[nH]1 | 100
CCSc1nc(C)c(C)c(=O)[nH]1 | 96.9
NNC(=O)c1ccncc1 | 92.1
O=c1[nH]c(=S)[nH]c2ccccc12 | 93.8
